Assay [1] can be described thus: viability loss in pontine glioma line – cell-based, SU-DIPG-XXV, MIPE5.0, CellTiter-Glo, qHTS, dose response (AID 1347065; cut-off not given, nearly all actives have AC50 up to about 26 µM;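 further: cells exposed to compound for 48 hours before ATP readout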). Conditions: CellTiter-Glo ATP luminescence. On the technique in general: In ATP-based viability assays light output follows the ATP content of the culture.
Assay [2] is described as follows: compounds altering HSF1 focus formation in cells – imaging, Selleck Cancer Library (AID 1347162; in the data active means plate-normalised HSF1 focus index below about 0.46). Conditions: human cells, HSF1 nuclear foci imaging, at 10 µM; SSMD: measured here: HSF1 foci SSMD mean; cell count: measured here: cell number; plate-normalised HSF1 focus index: stronger effect = lower value.
Assay [3] in a line: viability loss in pontine glioma line – cell-based, SU-DIPG-XIII, MIPE5.0, CellTiter-Glo, qHTS, dose response (AID 1347064; cut-off not given, nearly all actives have AC50 up to about 23 µM;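 on AC50: cells exposed to compound for 48 hours before the viability read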). Conditions: CellTiter-Glo ATP luminescence.
Assay [4] can be described thus: rescue of PC12 cells from polyQ htt toxicity – LDH release (AID 1610). Conditions: PC12 mutant huntingtin toxicity, final LDH at 4 uM, stronger effect = lower value. A general note: LDH in the medium is a marker of cell lysis.
Assay [5] in a line: chitosan synthesis blockers in C. neoformans – flow cytometry, Cibacron Brilliant Red staining (AID 1347148; call rule not given here;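 further: compound exposure lasted three days at 37 degrees C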). Conditions: Cryptococcus neoformans chitosan, stronger effect = lower value; at 10 µM unless noted. On the technique in general: A flow cytometer gives signals particle by particle.
A short description of assay [6]: growth inhibition, single agents and combos, LFS_MB_1R, cell-based, cisplatin or BGB combos, synergistic combos for chromothripsis tumors (AID 1671452).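 Further: cells exposed for 96 hours before readout.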 Conditions: LFS_MB_1R medulloblastoma cells, stronger effect = higher value.
The nature of assay [7]: growth inhibition, single agents and combos, CRL2098, cell-based, BGB or cisplatin IC20 combos, synergistic combos for chromothripsis tumors (AID 1671454).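 Further: cells exposed for 96 h before readout; 0% = vehicle DMSO and 100% = killing by high DMSO.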 Conditions: CRL2098 osteosarcoma cells, drug combinations, stronger effect = higher value.
A short description of assay [8]: growth inhibition, single agents and combos, HD-MB03, cell-based, BGB or cisplatin IC20 combos, synergistic combos for chromothripsis tumors (AID 1671455; in the data active means inhibition above about 83%;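 further: 0% = vehicle DMSO and 100% = high DMSO as cytotoxic control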). To be noted: HD-MB03 medulloblastoma cells, stronger effect = higher value.
Assay [9] in a line: growth inhibition, single agents and combos, UWB1.289, cell-based, BGB or cisplatin combos, synergistic combos for chromothripsis tumors (AID 1671456).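 Further: cells exposed to compound for four days; 0% = vehicle DMSO and 100% = killing by high DMSO.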 Conditions: UWB1.289 ovarian carcinoma cells, stronger effect = higher value.
Assay [10] in a line: growth inhibition, single agents and combos, LFS_MB_2R, cell-based, cisplatin combos, synergistic combos for chromothripsis tumors (AID 1671457).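 Further: cells exposed to compound for four days before readout.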 Conditions: LFS_MB_2R medulloblastoma cells, stronger effect = higher value.
The nature of assay [11]: growth inhibition, MDA-MB-436, cell-based, BGB or cisplatin combos, synergistic combos for chromothripsis tumors (AID 1671458; call rule not given here;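 further: cells exposed for 96 hours; 0% = vehicle DMSO and 100% = killing by high DMSO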). To be noted: MDA-MB-436 breast carcinoma growth inhibition, drug combinations, stronger effect = higher value.
A short description of assay [12]: UWB1.289_BRCA1 ovarian cancer growth, cell-based, BGB or cisplatin combinations (AID 1671459). To be noted: UWB1.289 BRCA1 ovarian carcinoma, drug combinations, stronger effect = higher value.
Assay [13] can be described thus: drug combination toxicity in non-malignant astrocytes – cell-based, BGB or cisplatin IC20 combos, cytotoxicity control for chromothriptic childhood tumor combination screen (AID 1671460).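 Further: cells exposed to compounds for 96 hours before viability readout; 0% = vehicle and 100% = killing control.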 Conditions: Human astrocytes, viability inhibition, drug combinations, at 0.5 µM, stronger effect = higher value.
Assay [14] is described as follows: BT084 cell growth, single and combined drugs, ICGC_MB145, cisplatin and BGB IC40 combos (AID 1671461).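 Further: cells exposed to drugs for 96 hours; 0% = vehicle DMSO and 100% = high DMSO full killing control.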 To be noted: BT084 medulloblastoma cells, drug combinations, stronger effect = higher value.
A short description of assay [15]: RCMB18 cell growth, single agent and combined, cisplatin and BGB IC40 combos (AID 1671462).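 Further: cells exposed to compound for four days.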 To be noted: RCMB18 medulloblastoma cells, stronger effect = higher value.
Assay [16] can be described thus: CRL1545 cell growth, single agent and combined, cisplatin and BGB IC20 combos (AID 1671464).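 Further: cells exposed to compound for 96 hours before readout; 0% = vehicle DMSO and 100% = high DMSO killing control.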 Conditions: CRL1545 osteosarcoma cells, stronger effect = higher value.
The mark [17] stands for this setting: measured here: combination with cisplatin, at 0.5 µM.
Setting [18] is: measured here: combination with cisplatin, at 5 µM.

Several values for one entry are separate records, joined by “and”; a condition that tells them apart may be missing. Equal entries are not always repeated. Records with an inconclusive call do not appear. Activity calls are given as the source filed them. Unless noted, no stated cut-off is given here; in the data, active means inhibition above about 80%; inactive means the rest.

In the case of `CCC1(c2ccc(N)cc2)CCC(=O)NC1=O` (stereo unspecified), in assay [1], the call was inactive. Moreover, in assay [2], the SSMD came to 1.46, the cell count stood at 7280 and the plate-normalised HSF1 focus index was 1.05 (inactive).
Turning to `N[C@@H](Cc1ccc(N(CCCl)CCCl)cc1)C(=O)O`, in [3], the concentration at half-maximal activity (AC50) (in general, the midpoint of the concentration-response curve, whichever way the signal moves) is 18.6 µM (active). Moreover, in assay [2], the SSMD came to 1.42, the cell count worked out at 7340 and the plate-normalised HSF1 focus index is 1.09 (inactive).
As to `N[C@@H]1C[C@H]1c1ccccc1`, the result in assay [3] and in assay [1] was inactive.
Compound `CC[n+]1c(-c2ccccc2)c2cc(N)ccc2c2ccc(N)cc21` came in with a normalised LDH release in assay [4] of 0.673.
For the compound `C[C@@H]1O[C@@H](O[C@H]2C[C@@H](O)[C@]3(CO)[C@H]4[C@H](O)C[C@]5(C)[C@@H](C6=CC(=O)OC6)CC[C@]5(O)[C@@H]4CC[C@]3(O)C2)[C@H](O)[C@H](O)[C@H]1O`, in assay [1], the AC50 is 0.0934 µM (active). For the same compound, the fold fluorescence in assay [5] was 4.64 [at 85.5 µM] (inactive).
In the case of `C[C@@H]1CC[C@H]2[C@@H](C)C(=O)O[C@@H]3O[C@@]4(C)CC[C@@H]1[C@]32OO4`, the compound was called inactive in assay [1].
For the compound `C=C1C[C@@H]2[C@H](CC[C@]3(C)C(=O)CC[C@@H]23)[C@@]2(C)C=CC(=O)C=C12`, the result in assay [3] was inactive. Moreover, the compound was classed as inactive in [1]. Also, in [2], the SSMD came out at 1.72, the cell count was 6870 and the plate-normalised HSF1 focus index was 1.09 (inactive).
As to `CC(C)c1cccc(C(C)C)c1O`, the compound was called inactive in [3] and in assay [1].
As to `O=P1(NCCCl)OCCCN1CCCl` (stereo unspecified), the compound was called inactive in [3] and in assay [1]. Also, the inhibition (commonly the drop in the measured response relative to a control, in per cent) in assay [6] (at 0.5 µM) was -28.1% (inactive) and -35.8% (inactive); in [6] (measured here: combination with BGB IC40, at 0.05 µM), 3.69% and -53.3%; in [6] (setting [17]), -0.682% and -78.4%; in assay [6] (setting [18]) it was -35.6% and -67.8%; in assay [7] (at 0.5 µM), -54.7% (inactive) and -66.2% (inactive); in assay [7] (measured here: combination with BGB at IC20, at 0.5 µM), -36.5% and -70.3%. Besides, the inhibition in [7] (measured here: combination with cisplatin at IC20, at 0.5 µM) was -76.6% and -81.7%; in [8] (at 0.5 µM), -1.59% (inactive) and -13.1% (inactive); in [8] (measured here: combo with BGB at IC20, at 0.5 µM), -0.444% and -33.2%; in [8] (measured here: combo with cisplatin at IC20, at 0.5 µM), -1.58% and -14.4%; in assay [9] (at 0.5 µM), -7.68% (inactive) and -24.2% (inactive); in assay [9] (measured here: inhibition with BGB combination, at 0.05 µM), -37.9% and -17.6%. Also, the inhibition in assay [9] (measured here: inhibition with cisplatin combination, at 0.05 µM) is -13.2% and -26.4%; in assay [10] (at 0.5 µM), -24.9% (inactive) and -21% (inactive); in assay [10] (setting [17]), -18.4% and -33%; in [10] (setting [18]), -20.4% and -22.6%; in [11] (at 0.5 µM) it was -32.5% (inactive) and -17.3% (inactive); in [11] (measured here: BGB combination, at 0.5 µM), -44.8% and -19%. The inhibition in assay [11] (measured here: BGB combination, at 5 µM) was -38% and -30.9%; in assay [11] (measured here: cisplatin combination, at 0.5 µM), -35.4% and -19.9%; in assay [11] (measured here: cisplatin combination, at 5 µM), -21.1% and -24.7%; in [12] (BGB combination, concentration series, at 5 µM), -15.7% and -7.29%; in assay [12] (at 0.5 µM), -18.2% (inactive) and -23.7% (inactive); in [12] (cisplatin combination, concentration series, at 5 µM) it was -10.3% and -29.5%. Moreover, the inhibition in assay [13] was -8.49% (inactive) and 1.06% (inactive); in assay [13] (measured here: combo with BGB IC20), -4.33% and 4.18%; in assay [13] (measured here: combo with cisplatin IC20), -7.61% and -5.83%; in assay [14] (at 0.5 µM), -13.2% (inactive) and -8.24% (inactive); in assay [14] (cisplatin combination, at 0.5 µM), -6.37% and -25.6%; in assay [14] (cisplatin combination, at 5 µM), -50% and -9.28%. Also, the inhibition in assay [14] (measured here: BGB IC40 combination 0.05 uM, at 0.05 µM) was 1.93% and -27.2%; in [14] (single agent, at 5 µM) it was -32% and -16.6%; in assay [15] (at 0.5 µM), -14.3% (inactive) and -7.44% (inactive); in assay [15] (cisplatin combo, at 5 µM), -2.4% and -9.06%; in [15] (measured here: BGB IC40 combination, at 0.05 µM) it was -18.8% and -23%; in assay [15] (setting [17]), -12.5% and 2.1%. Moreover, the inhibition in assay [15] (single agent, at 5 µM) is -33% and -28.9%; in assay [16] (at 0.5 µM), -45.1% (inactive) and -50.6% (inactive); in assay [16] (measured here: with BGB IC20 combination, at 0.5 µM), -3.77% and -48%; in assay [16] (measured here: with cisplatin IC20 combination, at 0.5 µM), -65.8% and -54.4%; in assay [16] (single agent, at 0.05 µM), -16.2% and -50%; in assay [16] (single agent, at 5 µM), 2.18% and -61%.
In assay [4], `Oc1cccc2cccnc12` had a normalised LDH release of 1.
On to `NN=C(N)N`, for which the result in assay [3] and in assay [1] was inactive.
With `CNCC(O)c1ccc(O)cc1` (stereo unspecified), the result in [3] and in [1] was inactive.
For the compound `CC1(C)C(C=C(Cl)Cl)C1C(=O)OC(C#N)c1cccc(Oc2ccccc2)c1` (stereo unspecified), the fold fluorescence in [5] was 4.81 [at 120.1 µM] (inactive).
Take `CN1C(=O)COc2c(C(=O)NC3CN4CCC3CC4)cc(Cl)cc21` (stereo unspecified): the compound was classed as inactive in assay [3] and in assay [1].
As for `N#Cc1nn(-c2c(Cl)cc(C(F)(F)F)cc2Cl)c(N)c1S(=O)C(F)(F)F` (stereo unspecified), the fold fluorescence in assay [5] is 4.35 [at 114.4 µM] (inactive).
As for `C#CCN(C)[C@H](C)Cc1ccccc1`, the compound was classed as inactive in assay [3] and in [1].
In the case of `COc1ccc(C(=O)N2CCCC2=O)cc1`, the call in assay [1] was inactive.
As for `Nc1ccncc1`, the fold fluorescence in [5] was 3.69 [at 531.3 µM] (inactive).
Turning to `Cc1cccc(C)c1NC(=O)CN1CCCC1=O`, the compound was classed as inactive in assay [3] and in [1].
`c1ccc(C2CC2)c(OCC2=NCCN2)c1`: the fold fluorescence in [5] is 4.38 [at 231.2 µM] (inactive).
